Shown are actives, neighbours in structure and some others; about 3.2% of the full set was active somewhere.
DAGLB inhibitor – diacylglycerol lipase beta (human) inhibition | HEK293T DAGLB membrane lysate, EnzChek fluorogenic substrate | inhibition, % at 5.17 µM | hit rate 0.059% among 340,000 | AID 504411; in the data active = inhibition above about 34%
NadD inh – NadD (S. aureus) enzyme inhibition; purified NadD enzyme, colorimetric absorbance read-out; inhibition, % at 20 µM; hit rate 0.78% among 360,000; in the data active = inhibition above about 26%
rCAG binder – molecules binding r(CAG) RNA repeats; r(CAG) RNA repeat, TO-PRO-1 dye displacement fluorescence; inhibition, % at 3 µM; hit rate 1.3% among 370,000; AID 651821;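 active = inhibition above the plate cutoff, the mean of all test compounds on that plate plus 3 SD, cut at about 35% in these data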;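 note: higher means more dye released from RNA so lower well fluorescence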
MsrA inhibitor – bovine MsrA inhibition; hit rate 0.75% among 360,000; purified bovine MsrA, absorbance read-out; inhibition, % at 15.5 µM; in the data active = inhibition above about 4.5%
Pemphigus Ab inh – human desmoglein-3 autoantibody binding inhibition | binding (percent of control), % at 10 µM | P32926 | DSG3-coupled beads, scFv-anti-DSG3-GFP binding, flow cytometry; stronger effect = lower value | hit rate 0.48% among 310,000;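 active = binding more than 3 SD below its plate's average and above zero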;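 note: hits lower antibody fragment binding to DSG3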
Target sequence (P32926 whole entry, looked up, the tested form may be a part): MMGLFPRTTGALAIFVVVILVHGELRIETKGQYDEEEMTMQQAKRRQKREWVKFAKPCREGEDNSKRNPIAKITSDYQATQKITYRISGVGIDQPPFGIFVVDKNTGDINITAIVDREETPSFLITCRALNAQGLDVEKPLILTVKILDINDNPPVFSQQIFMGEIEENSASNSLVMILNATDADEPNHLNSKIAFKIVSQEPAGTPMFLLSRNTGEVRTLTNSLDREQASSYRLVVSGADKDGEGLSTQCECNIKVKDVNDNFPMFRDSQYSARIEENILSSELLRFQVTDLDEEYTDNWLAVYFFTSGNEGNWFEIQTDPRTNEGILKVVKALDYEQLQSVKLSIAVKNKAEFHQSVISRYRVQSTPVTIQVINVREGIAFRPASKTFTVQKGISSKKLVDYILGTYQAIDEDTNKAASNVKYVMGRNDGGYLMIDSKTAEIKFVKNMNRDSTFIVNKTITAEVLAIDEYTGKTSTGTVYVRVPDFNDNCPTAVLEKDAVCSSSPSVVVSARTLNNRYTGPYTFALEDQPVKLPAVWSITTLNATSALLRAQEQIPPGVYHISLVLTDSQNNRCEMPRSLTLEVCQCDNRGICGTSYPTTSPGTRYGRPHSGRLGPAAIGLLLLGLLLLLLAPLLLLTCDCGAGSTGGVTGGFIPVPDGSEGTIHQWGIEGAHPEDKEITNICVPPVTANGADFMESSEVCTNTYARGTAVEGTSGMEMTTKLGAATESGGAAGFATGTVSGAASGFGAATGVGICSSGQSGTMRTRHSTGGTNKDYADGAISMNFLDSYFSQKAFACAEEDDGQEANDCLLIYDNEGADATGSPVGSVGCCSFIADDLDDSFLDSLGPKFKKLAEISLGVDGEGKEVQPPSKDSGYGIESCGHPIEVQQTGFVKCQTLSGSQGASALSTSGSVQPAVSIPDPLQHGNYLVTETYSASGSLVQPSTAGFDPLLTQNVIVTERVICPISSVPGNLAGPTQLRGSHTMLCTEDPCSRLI
MsrA act – activators of bovine methionine sulfoxide reductase A; purified bovine MsrA, absorbance read-out; activation, % at 10.6 µM; hit rate 0.3% among 360,000; in the data active = activation above about 7.5%
MsrA activ conf – confirmation of bovine methionine sulfoxide reductase A activators | shares compounds with MsrA act | purified bovine MsrA, absorbance read-out | activation, % at 10.6 µM | hit rate 12% among 1,000; in the data active = activation above about 4%;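 note: enzyme coupled to thioredoxin and thioredoxin reductase with NADPH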
Large screens that a line does not name were inactive (follow-up assays come after a bar, where shown); ! = not confirmed by another sample.

COc1ccc(C(=O)CSc2nc3ccccc3n2CC(=O)NC(C)(C)C)cc1	MsrA act 9.7 | MsrA activ conf inactive
COCCCNC(=O)CN1C(=O)C2CCCCN2C(=O)c2ccccc21 (stereo not drawn)	none (no result: DAGLB inhibitor, NadD inh, MsrA inhibitor, Pemphigus Ab inh, MsrA act)
CCC(C)[C@H](NC(=O)N1CCC(C)CC1)C(=O)OC (stereo partly drawn)	MsrA act 14 | MsrA activ conf inactive
CCOC(=O)C1(Cc2cccc(Cl)c2)CCCN(C(=O)c2cc(C)on2)C1 (stereo not drawn)	none
Cc1cc2cc(CNC(=O)CCC(=O)O)ccc2n1C	none
COc1ccc(/C=C(/C#N)C(=O)Nc2cccc(C)c2C)cc1C(=O)O	none
O=C(N/N=C/c1sc(=O)[nH]c1-[n+]1ccccc1)c1ccccc1[O-]	none
CN(C)S(=O)(=O)c1ccc(Cl)c(NC(=O)COC(=O)CNS(=O)(=O)c2c(F)cccc2F)c1	MsrA act 8.8 (no result: Pemphigus Ab inh) | MsrA activ conf inactive
CC1COc2ccccc2N1C(=O)c1ccc(Cl)cc1 (stereo not drawn)	MsrA act 9.0 | MsrA activ conf inactive
Cn1c(N=Nc2ccccc2)nc2ccccc21	MsrA act 7.7 | MsrA activ conf inactive
C1CCCC(NC2=NCCO2)CCC1	MsrA act 9.5 (no result: rCAG binder, MsrA inhibitor) | MsrA activ conf inactive
Cc1ccc(N=Nc2cc(C)ccc2O)c(C)c1	MsrA act 10 | MsrA activ conf inactive
CC(C)CS(=O)(=O)C1=NSC2=NC(=O)/C(=C\c3ccc(OC(=O)c4ccco4)cc3)C(=N)N21	none
O=c1c2cc(F)ccc2sn1-c1ccccc1	Pemphigus Ab inh 43, MsrA act 15 | MsrA activ conf 9.8
COc1ccc(Cl)cc1C(=O)CSc1nc(N)cc(N)n1	MsrA act 8.0 | MsrA activ conf inactive
CCOC(=O)c1ccccc1NC(=O)CSc1nnc(COc2ccccc2C)n1C	MsrA act 9.0 | MsrA activ conf inactive
COc1cc(OC)c(C(=O)NC23CC4CC(CC(C4)C2)C3)cc1OC	MsrA act 9.2 | MsrA activ conf inactive
CCN(Cc1cn(Cc2ccccc2)nn1)S(=O)(=O)c1ccc(F)cc1Br	none (no result: DAGLB inhibitor, NadD inh, MsrA inhibitor, Pemphigus Ab inh, MsrA act)
CC(=O)c1c(C)[nH]c(C(=O)Nc2cccc(C(F)(F)F)c2)c1C	none (no result: Pemphigus Ab inh)
COc1ccc(CSCC(=O)Nc2ccc(S(=O)(=O)N3CCCCCC3)cc2)cc1	MsrA act 8.8 | MsrA activ conf inactive
O=C(NCc1ccco1)/C(=C/c1ccccc1)NC(=O)c1ccco1	none (no result: Pemphigus Ab inh)
O=C(NC1CC1)C1=C[C@@H](c2ccc(C(F)(F)F)cc2)C[C@@H](OCc2ccc(CO)cc2)O1	MsrA act 8.1 | MsrA activ conf inactive
C[C@@H]1CN([C@H](C)CO)S(=O)(=O)c2ccc(C#CC3CCCC3)cc2O[C@H]1CN(C)C(=O)Cc1ccccc1	none (no result: Pemphigus Ab inh)
CCOC(=O)C1=CCN(S(=O)(=O)c2ccc(Cl)cc2)C1c1ccc(C)cc1 (stereo not drawn)	none (no result: DAGLB inhibitor, Pemphigus Ab inh)
Cc1ccc(C(=O)ON=C2CCN(S(=O)(=O)c3ccccc3)CC2)cc1	MsrA act 7.7 (no result: Pemphigus Ab inh) | MsrA activ conf inactive
O=Nc1ccc(NOC(=O)c2ccccc2Br)cc1	MsrA act 10 | MsrA activ conf inactive
COc1cccc(C2=Cc3ccc(F)cc3C(CC(C)=O)N2c2ccc(C#CC3(O)CCCCC3)cc2)c1 (stereo not drawn)	MsrA act 8.1 (no result: DAGLB inhibitor, Pemphigus Ab inh) | MsrA activ conf inactive
COc1ccc(-c2csc(NC(=O)C3=COCCO3)n2)cc1OC	Pemphigus Ab inh inconclusive, MsrA act 11 | MsrA activ conf inactive
Cc1cc(N2CCN(C(c3ccnc4ccccc34)c3nnnn3-c3c(C)cccc3C)CC2)c2ccccc2n1 (stereo not drawn)	none (no result: DAGLB inhibitor, Pemphigus Ab inh)
COCC#Cc1ccc(CC[C@H]2O[C@H]3CC[C@H](CO)O[C@H]3C[C@H]2n2cc(C(C)(C)O)nn2)cc1	none (no result: DAGLB inhibitor, NadD inh, MsrA inhibitor, Pemphigus Ab inh, MsrA act)
O=C(NCCc1ccc(Cl)cc1)C(=O)Nc1cc2c3c(c1)CC(=O)N3CCC2	MsrA act 17 | MsrA activ conf inactive
Clc1cccc(CNc2ccn3nc(-c4ccccc4Cl)cc3n2)c1	none (no result: DAGLB inhibitor, Pemphigus Ab inh)
COc1ccc(CCNS(=O)(=O)c2ccc(C3CNC(=O)C3)cc2)cc1OC (stereo not drawn)	MsrA act 9.5 | MsrA activ conf inactive
CCCOC(=O)c1ccc(NC(=O)CN(C)Cc2cccs2)cc1	MsrA act 9.9 (no result: Pemphigus Ab inh) | MsrA activ conf inactive
CC(C)C[C@H]1COc2cccc(F)c2S(=O)(=O)N1Cc1cn(Cc2ccc(F)cc2)nn1	none (no result: DAGLB inhibitor, NadD inh, MsrA inhibitor, Pemphigus Ab inh, MsrA act)
Cc1ccc(S(=O)(=O)NC(c2ccccc2)C(C)C(=O)n2nc(C)cc2C)cc1 (stereo not drawn)	MsrA act 8.1 | MsrA activ conf inactive
CN(C)S(=O)(=O)c1cccc(-n2sc3ccccc3c2=O)c1	Pemphigus Ab inh 29, MsrA act 7.7 | MsrA activ conf 8.9
COCC(=O)Nc1cccc2ccccc12	MsrA act 11 | MsrA activ conf inactive
CC(NC(=O)COC(=O)C1=NN(c2ccccc2)C(=O)CC1)c1ccccc1 (stereo not drawn)	none
COc1ccc(C(=O)N/N=C/c2sc(N3CCOCC3)nc2-c2ccccc2)cc1OC	none
COc1cccc(Cn2cc(COC(=O)N3CCCC3)nn2)c1	none (no result: DAGLB inhibitor, NadD inh, MsrA inhibitor, Pemphigus Ab inh, MsrA act)
CC[n+]1ccc(C[n+]2ccccc2)c2ccccc21	MsrA act 11 (no result: Pemphigus Ab inh) | MsrA activ conf inactive
Cc1ccc(/C=N/Nc2ncnc3nc[nH]c23)cc1	none
CCCCCn1cnc2sc(CC)cc2c1=O	MsrA act 14 | MsrA activ conf inactive
COC(=O)C[C@@H]1CC[C@H]2[C@H](COc3ccc(NC(=O)c4cccc(C(F)(F)F)c4)cc3C(=O)N2C)O1	none (no result: DAGLB inhibitor, NadD inh, MsrA inhibitor, Pemphigus Ab inh, MsrA act)
CC(=O)c1sc(NC(=O)c2ccc(Cn3cc(Br)cn3)o2)nc1C	none
COc1ccc(C(CNC(=O)c2ccc(S(=O)(=O)N3CC(C)CC(C)C3)cc2)N(C)C)cc1 (stereo not drawn)	none
Cc1cc(NC(=O)CCCC(=O)NCc2cccs2)no1	MsrA act 7.9 (no result: Pemphigus Ab inh) | MsrA activ conf inactive
CCN1CCN(Cc2ccc(NC(=O)c3ccc(C)c(NC(=O)C[C@@H]4NC(=O)[C@H](Cc5ccccc5)NC4=O)c3)cc2C(F)(F)F)CC1	MsrA act 7.7! | MsrA activ conf inactive
NS(=O)(=O)c1ccc(NC(=O)NC2CC(=O)N(c3ccc4c(c3)OCCO4)C2)cc1 (stereo not drawn)	MsrA act 11 | MsrA activ conf inactive
COc1ccc(-c2c(C)nn3c(N4CCN(Cc5ccccc5)CC4)cc(C)nc23)cc1OC	MsrA act 8.3 | MsrA activ conf inactive
C/C(=C\c1cccc(Br)c1)C(=O)c1c(C)cc(C)[nH]c1=O	none
O=C(CC1S/C(=N/N=C/C=C/c2ccccc2)NC1=O)Nc1ccc(C(=O)O)cc1 (stereo not drawn)	none
Cc1cc(C)c2c(N)c(C(=O)Nc3ncc(C)s3)sc2n1	none
CCc1ccc(CN(C)Cc2nc(COc3ccccc3)no2)nc1	MsrA act 7.9 | MsrA activ conf inactive
O=c1c2cc3cc(Cl)ccc3nc2ncn1N1CCCCC1	none (no result: DAGLB inhibitor, NadD inh, MsrA inhibitor, Pemphigus Ab inh, MsrA act)

Assay outcomes from PubChem BioAssay.
